In all, about 52,000 compounds went through this assay and about 4,300 (8.3%) were called active. Cut-off read from the data, not from the text of the source: active = survival mostly below about 52% (no sharp cut-off); inactive = mostly above about 56%. What follows is part of a selection rich in actives, with near analogues and random picks from the rest.
These molecules were tested on DeltatarO mutant (assay: growth inhibition of S. aureus wild type versus tarO mutant, primary screen, teichoic acid synthesis inhibitors, RN4220, OD600 (AID 463173)). Conditions: OD600, 18 h, hits give low values, screened at 18.75 µg/mL (by protocol).

SMILES | survival
COc1cccc(NC(=O)C(Cc2ccccc2)N2Cc3ccccc3C2=O)c1 (stereo not given) | 66% (inactive)
CCc1cccc(NC(=O)Cn2c(C(=O)OC)cc3occc32)c1 | 92% (inactive)
COc1ccccc1C(=O)Nc1ccc(S(=O)(=O)Nc2nc(C)cc(C)n2)cc1 | 61% (inactive)
N#C/C(=C/c1ccc(-c2ccc(S(N)(=O)=O)cc2)o1)C(=O)Nc1cc(Cl)ccc1Cl | 46% (inactive)
O=C(Nc1ccc(S(=O)(=O)N2CCCCC2c2cccnc2)cc1)c1ccc(Br)cc1 (stereo not given) | 92% (inactive)
COc1c(C)cccc1C(=O)Nc1ccc(Cl)c(-c2nc3cc(C)ccc3o2)c1 | 6% (active)
Cc1ccc(C)c(C(=O)CSc2nc(-c3ccccc3)nc3c2CCCC3)c1 | 2% (active)
CCOc1ccc(-c2cc(NC(=O)c3ccc(C)cc3)c(C(=O)OC)s2)cc1 | 70% (inactive)
Cc1ccc(-n2ncc3c(=O)n(Cc4cccc(C(F)(F)F)c4)cnc32)cc1C | 93% (inactive)
Cc1cc(C)nc(-n2nc(C)c3c2N(C)C(=O)CC3c2ccc(Cl)cc2)n1 (stereo not given) | 73% (inactive)
O=C(COc1ccccc1)OCc1cc(=O)n2nc(-c3cccs3)sc2n1 | 88% (inactive)
CCOc1ccc(NC(=O)C2CCCN(S(=O)(=O)c3c(C)noc3/C=C/N(C)C)C2)cc1 (stereo not given) | 94% (inactive)
CCc1ccc(NC(=O)Cn2c(=O)ccc3cc(S(=O)(=O)N4CCCC4)ccc32)cc1 | 144% (inactive)
COCCCNC(=O)c1ccc2c(c1)N(Cc1ccccc1F)C(=O)c1ccccc1S2=O (stereo not given) | 83% (inactive)
Cc1coc2c(C)c3oc(=O)c(CCC(=O)N4CCCCC4)c(C)c3cc12 | 44% (active)
Cc1ccc2nc(-c3cccc(NC(=O)c4cccc5c(Cl)cccc45)c3)oc2c1 | 110% (inactive)
CCOC(=O)c1oc2ccc(S(=O)(=O)n3nc(-c4cc(OC)c(OC)c(OC)c4)cc3N)cc2c1C | 73% (inactive)
Cc1ccc(C)c2sc(N3CCN(C(=O)c4ccco4)CC3)nc12 | 134% (inactive)
CCc1ccccc1NC(=O)C1CCN(C(=O)N2CC(C)Oc3ccc(Cl)cc32)CC1 (stereo not given) | 55% (active)
Cc1nccn1S(=O)(=O)c1ccc(Cl)cc1Cl | 67% (inactive)
CCN1CCN(C(=O)Cn2ncc3c4ccccc4n(Cc4c(C)cc(C)cc4C)c3c2=O)CC1 | 124% (inactive)
COCCCNC(=O)Cn1nc(N2CCN(c3ccccc3)CC2)ccc1=O | 91% (inactive)
O=C(Cn1ncc2c3ccccc3n(Cc3ccc(F)cc3)c2c1=O)NCCC1=CCCCC1 | 85% (inactive)
CCOc1ccc(CNC(=O)c2nn(-c3ccc(OC)cc3)c(=O)c3c2c2ccccc2n3C)cc1 | 101% (inactive)
CCOC(=O)c1ccc(-n2c(CCC(=O)O)ccc2-c2ccc(Br)cc2)cc1 | 19% (active)
